Inconclusive results are not listed. Activity calls are given as the source filed them. Calls come from the whole dose curve.
Key:
[1] = Primary qHTS for inhibitors of SARS-S pseudo-typed particle cell entry (AID 1479145); note: nearly all actives have a fitted effect of over 45% in size
[2] = Primary qHTS for Huh7 cytotoxicity: counterscreen for inhibitors of MERS-S pseudotyped particle cell entry (AID 1479147)
[3] = Primary qHTS for inhibitors of MERS-S pseudo-typed particle cell entry (AID 1479149); note: nearly all actives have a fitted effect of over 60% in size
[4] = Primary qHTS for Vero E6 cytotoxicity: counterscreen for inhibitors of SARS-S pseudo-typed particle cell entry (AID 1479150)
[5] = Cytotoxicity counterscreen for inhibitors of SARS-CoV-2 cell entry (AID 1645845); note: nearly all actives have a fitted effect of over 50% in size
Outline: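 48 h compound treatment (after 1 h preincubation), HEK293-ACE2 cells, 37 C/5% CO2; ATP luminescence endpoint; normalized to cell wells and media blanks.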

Measured: Potency

CCOC(=O)[C@H](CCc1ccccc1)N[C@@H](C)C(=O)N1Cc2ccccc2C[C@H]1C(=O)O
inactive: [1] | [2] | [3] | [4] | [5]

O=C1CCC(N2C(=O)c3ccccc3C2=O)C(=O)N1 (stereo not given)
inactive: [1] | [2] | [3] | [4] | [5]

Nc1nc2c(ncn2COCCO)c(=O)[nH]1
inactive: [1] | [2] | [3] | [4] | [5]

CN(C)[C@@H]1C(=O)C(C(N)=O)=C(O)[C@@]2(O)C(=O)C3=C(O)c4c(O)ccc(Cl)c4[C@@H](O)[C@H]3C[C@@H]12
inactive: [1] | [2] | [3] | [4] | [5]

CC/C=C(\C(=O)N[C@@H]1C(=O)N2C(C(=O)OCOC(=O)C(C)(C)C)=C(COC(N)=O)CS[C@H]12)c1csc(N)n1
inactive: [1] | [2] | [3] | [4] | [5]

CC(C)NCC(O)c1ccc(O)c(O)c1 (stereo not given)
inactive: [1] | [2] | [3] | [4] | [5]

NS(=O)(=O)Cc1noc2ccccc12
inactive: [1] | [2] | [3] | [4] | [5]

Oc1ccc(C2CNCCc3c2cc(O)c(O)c3Cl)cc1 (stereo not given)
inactive: [1] | [2] | [3] | [4] | [5]

From PubChem BioAssay (NCATS)
